Consider 16 compounds from ChEMBL document CHEMBL1961873, “Compounds: GSK PKIS; Assays: Nanosyn kinase panel” (2012).

Assay [1] has as its target 5'-AMP-activated protein kinase catalytic subunit alpha-2 (Homo sapiens) (UniProt P54646). The following applies: at 1 µM.
Assay [2] concerns the target T1, NUAK family SNF1-like kinase 1 (Homo sapiens) (UniProt O60285).
T1 sequence (whole entry): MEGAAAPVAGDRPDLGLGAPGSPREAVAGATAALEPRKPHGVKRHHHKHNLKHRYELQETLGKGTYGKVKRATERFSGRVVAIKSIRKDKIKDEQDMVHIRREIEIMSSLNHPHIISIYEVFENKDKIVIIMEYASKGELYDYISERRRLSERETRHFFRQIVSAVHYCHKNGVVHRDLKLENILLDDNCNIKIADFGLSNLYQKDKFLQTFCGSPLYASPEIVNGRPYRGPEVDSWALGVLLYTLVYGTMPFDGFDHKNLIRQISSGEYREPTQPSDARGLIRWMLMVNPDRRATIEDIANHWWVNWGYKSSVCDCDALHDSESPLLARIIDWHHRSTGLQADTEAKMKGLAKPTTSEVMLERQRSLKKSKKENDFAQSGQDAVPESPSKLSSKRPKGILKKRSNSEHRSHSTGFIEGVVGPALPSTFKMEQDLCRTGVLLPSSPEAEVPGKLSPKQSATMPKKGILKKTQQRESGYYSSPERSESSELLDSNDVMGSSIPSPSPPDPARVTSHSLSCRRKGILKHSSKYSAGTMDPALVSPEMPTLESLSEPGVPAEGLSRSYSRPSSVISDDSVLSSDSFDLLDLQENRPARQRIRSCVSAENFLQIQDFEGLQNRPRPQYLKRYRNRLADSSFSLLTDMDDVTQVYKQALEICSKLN
Particulars: at 0.1 µM.

The target of assay [3] is T1, NUAK family SNF1-like kinase 1 (Homo sapiens). Particulars: at 1 µM.
Assay [4] addresses T2, Serine/threonine-protein kinase BRSK1 (Homo sapiens) (UniProt Q8TDC3).
T2 sequence (whole entry): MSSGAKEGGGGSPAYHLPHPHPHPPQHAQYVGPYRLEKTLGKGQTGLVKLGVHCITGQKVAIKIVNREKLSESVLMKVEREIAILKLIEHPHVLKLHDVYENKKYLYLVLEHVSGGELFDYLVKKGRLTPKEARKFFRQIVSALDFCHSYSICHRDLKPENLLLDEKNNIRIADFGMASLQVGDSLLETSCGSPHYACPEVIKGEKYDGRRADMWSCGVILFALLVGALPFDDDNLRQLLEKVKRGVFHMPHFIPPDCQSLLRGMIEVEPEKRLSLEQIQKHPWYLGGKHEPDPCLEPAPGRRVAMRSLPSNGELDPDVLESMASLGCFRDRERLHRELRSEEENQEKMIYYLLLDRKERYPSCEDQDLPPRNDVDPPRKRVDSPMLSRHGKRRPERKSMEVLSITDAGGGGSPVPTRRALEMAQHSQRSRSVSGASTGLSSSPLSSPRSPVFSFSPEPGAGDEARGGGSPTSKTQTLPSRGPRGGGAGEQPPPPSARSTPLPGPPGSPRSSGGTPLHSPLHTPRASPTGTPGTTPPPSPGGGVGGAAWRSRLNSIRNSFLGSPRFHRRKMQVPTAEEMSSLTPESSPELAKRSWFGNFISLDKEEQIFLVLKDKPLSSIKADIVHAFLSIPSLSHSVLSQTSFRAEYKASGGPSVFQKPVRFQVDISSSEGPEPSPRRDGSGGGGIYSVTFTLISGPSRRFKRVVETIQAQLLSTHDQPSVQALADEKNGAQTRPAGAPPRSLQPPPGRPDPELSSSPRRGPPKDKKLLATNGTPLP
Particulars: at 0.1 µM.

The target of assay [5] is T2, Serine/threonine-protein kinase BRSK1 (Homo sapiens). The following applies: at 1 µM.
Assay [6] addresses T3, Serine/threonine-protein kinase BRSK2 (Homo sapiens) (UniProt Q8IWQ3).
T3 sequence (whole entry): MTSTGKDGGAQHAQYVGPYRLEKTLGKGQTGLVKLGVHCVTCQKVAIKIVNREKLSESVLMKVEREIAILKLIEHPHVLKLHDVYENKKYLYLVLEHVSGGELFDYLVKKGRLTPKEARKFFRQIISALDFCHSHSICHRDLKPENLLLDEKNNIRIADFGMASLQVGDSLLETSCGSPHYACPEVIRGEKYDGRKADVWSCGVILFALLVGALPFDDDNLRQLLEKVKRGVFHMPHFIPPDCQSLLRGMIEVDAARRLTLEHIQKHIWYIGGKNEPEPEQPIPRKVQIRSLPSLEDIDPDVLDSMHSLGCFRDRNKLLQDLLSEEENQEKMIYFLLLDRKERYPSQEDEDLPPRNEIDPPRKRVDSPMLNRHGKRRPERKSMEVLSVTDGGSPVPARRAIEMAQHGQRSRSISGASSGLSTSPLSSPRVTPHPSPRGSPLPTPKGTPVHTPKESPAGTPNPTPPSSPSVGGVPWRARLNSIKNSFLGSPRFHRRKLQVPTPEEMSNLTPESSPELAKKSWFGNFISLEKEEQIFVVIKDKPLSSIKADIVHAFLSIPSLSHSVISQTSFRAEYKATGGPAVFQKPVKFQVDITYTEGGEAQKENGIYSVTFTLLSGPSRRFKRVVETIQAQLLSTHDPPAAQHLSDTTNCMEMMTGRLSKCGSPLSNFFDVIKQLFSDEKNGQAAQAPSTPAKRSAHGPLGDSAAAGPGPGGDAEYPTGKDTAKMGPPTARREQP
The following applies: at 0.1 µM.

Assay [7] addresses T3, Serine/threonine-protein kinase BRSK2 (Homo sapiens). Particulars: at 1 µM.
Assay [8] concerns the target Calcium/calmodulin-dependent protein kinase type 1D (Homo sapiens) (UniProt Q8IU85). Particulars: at 0.1 µM.
Assay [9] has the same target. Particulars: at 1 µM.
For assay [10], the target named is Calcium/calmodulin-dependent protein kinase type II subunit alpha (Homo sapiens) (UniProt Q9UQM7). The following applies: at 0.1 µM.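 Further: reported values are averages (mean inhibition of CAMK2A).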
Chain of Calcium/calmodulin-dependent protein kinase type II subunit alpha (Homo sapiens) (Q9UQM7 whole entry): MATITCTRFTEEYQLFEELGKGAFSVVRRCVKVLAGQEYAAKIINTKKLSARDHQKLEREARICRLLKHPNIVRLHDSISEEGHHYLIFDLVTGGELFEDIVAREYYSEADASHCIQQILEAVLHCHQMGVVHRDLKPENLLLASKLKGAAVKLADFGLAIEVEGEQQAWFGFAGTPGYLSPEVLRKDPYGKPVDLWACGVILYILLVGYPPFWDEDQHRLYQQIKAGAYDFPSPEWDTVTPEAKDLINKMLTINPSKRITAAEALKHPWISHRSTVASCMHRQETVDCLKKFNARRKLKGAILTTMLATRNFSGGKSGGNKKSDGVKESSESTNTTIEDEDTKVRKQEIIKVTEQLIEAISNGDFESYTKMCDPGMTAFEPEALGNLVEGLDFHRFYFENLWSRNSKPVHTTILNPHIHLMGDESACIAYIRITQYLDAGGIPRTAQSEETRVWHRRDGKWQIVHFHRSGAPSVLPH

Molecules are shown by their SMILES. Several values for one entry are separate records, joined by “and”; a condition that tells them apart may be missing. Equal values may be shown once.

Chain of 5'-AMP-activated protein kinase catalytic subunit alpha-2 (Homo sapiens) (P54646 whole entry, looked up): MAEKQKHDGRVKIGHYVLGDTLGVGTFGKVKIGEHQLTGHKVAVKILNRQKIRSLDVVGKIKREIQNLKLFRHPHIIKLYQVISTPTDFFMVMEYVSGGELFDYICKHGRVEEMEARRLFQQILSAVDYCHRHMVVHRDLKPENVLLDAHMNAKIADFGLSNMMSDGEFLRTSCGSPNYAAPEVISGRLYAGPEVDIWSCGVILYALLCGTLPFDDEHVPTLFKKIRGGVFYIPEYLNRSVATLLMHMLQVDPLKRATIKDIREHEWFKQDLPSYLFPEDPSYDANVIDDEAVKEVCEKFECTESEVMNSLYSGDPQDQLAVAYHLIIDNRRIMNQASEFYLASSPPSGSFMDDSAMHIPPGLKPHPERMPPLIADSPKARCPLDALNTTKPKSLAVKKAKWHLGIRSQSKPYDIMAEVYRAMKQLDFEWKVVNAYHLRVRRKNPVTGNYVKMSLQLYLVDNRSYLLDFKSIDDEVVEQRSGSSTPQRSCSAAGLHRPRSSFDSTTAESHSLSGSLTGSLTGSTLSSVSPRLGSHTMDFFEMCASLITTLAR
Chain of Calcium/calmodulin-dependent protein kinase type 1D (Homo sapiens) (Q8IU85 whole entry, looked up): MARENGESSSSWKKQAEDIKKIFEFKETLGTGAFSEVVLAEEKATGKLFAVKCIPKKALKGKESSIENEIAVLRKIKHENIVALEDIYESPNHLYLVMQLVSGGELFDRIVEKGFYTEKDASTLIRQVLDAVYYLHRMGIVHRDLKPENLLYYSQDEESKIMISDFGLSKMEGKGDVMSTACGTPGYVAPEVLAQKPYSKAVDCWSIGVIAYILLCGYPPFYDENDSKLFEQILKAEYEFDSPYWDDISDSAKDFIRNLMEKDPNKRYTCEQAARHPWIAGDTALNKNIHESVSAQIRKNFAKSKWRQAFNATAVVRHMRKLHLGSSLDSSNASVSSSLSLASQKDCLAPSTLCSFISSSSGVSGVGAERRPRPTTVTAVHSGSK

As a reminder, the inhibition is the drop in the measured response relative to a control, in per cent. With `Cc1cc(O)cc(C)c1/C=C/c1cncc(C(=O)OC(C)(C)C)c1`, the inhibition came out at 4.01% in assay [1]; 1.92% in assay [2]; 4.1% in assay [3]; 0.6% in [4]; 5.15% in [5]; 2.26% in [6]. Moreover, the inhibition in assay [7] was 3.54%; in [8] it was -0.01%; in assay [9] it was 1.19%; in [10] it was 1.37%.
As for `CS(=O)(=O)Nc1ccc(-c2ccc3c(NC(=O)C4CC4)n[nH]c3c2)cc1`, the inhibition in assay [1] was 40%; in assay [2], -6.19%; in [3], 2.46%; in assay [4] it was 3.42%; in assay [5] it was 5.22%; in assay [6] it was 2.03%. For the same compound, the inhibition in assay [7] was found to be 4.96%; in assay [8] it was 0.46%; in assay [9], 1.58%; in assay [10], 4.36%.
For the compound `CCOc1ccc2c(-c3ccnc(Nc4cc(OC)cc(C(F)(F)F)c4)n3)cnn2n1`, the inhibition in [1] stood at 3.94%; in [2] it was 4.52%; in assay [3], 21.2%; in [4], 0.53%; in assay [5] it was 5.51%; in [6], 1.89%. Further, the inhibition is 6.6% in [7], 0.33% in assay [8], 2.28% in assay [9] and -1.52% in assay [10].
In the case of `COC(=O)Nc1nc2cc(Oc3ccc(NC(=O)Nc4ccccc4)cc3)ccc2[nH]1`, the inhibition in assay [1] is 0.9%; in assay [2], -0.53%; in assay [3] it was -0.72%; in assay [4] it was -0.86%; in assay [5] it was 0.34%; in assay [6] it was 0.79%. Moreover, the inhibition in assay [7] was 2.06%; in assay [8] it was 0.99%; in [9] it was -1.18%; in assay [10] it was 2.23%.
Regarding `CC1(C)CC(n2cnc(-c3ccc(F)cc3)c2-c2ccnc(N)n2)CC(C)(C)N1`, the inhibition in [1] is 0.53%; in assay [2] it was 0.87%; in assay [3] it was 1.37%; in [4] it was 1.5%; in [5] it was 4.7%; in [6] it was 1.41%. The inhibition is 5.87% in [7], -0.53% in assay [8], 2.41% in assay [9] and -2.87% in assay [10].
For `c1ccc(-c2n[nH]cc2-c2ccnc(-c3ccc(OCCn4ccnc4)cc3)c2)nc1`, the inhibition in assay [1] was 1.29%; in assay [2] it was -0.74%; in [3] it was 7.14%; in assay [4] it was 0.8%; in assay [5], 1.98%; in [6] it was 0.62%. The inhibition in assay [7] was 4.44%; in assay [8], -0.08%; in assay [9], 0.91%; in assay [10], -3.32%.
In the case of `CNC(=O)c1sc(-n2cnc3cc(OC)c(OC)cc32)cc1OCc1ccccc1C(F)(F)F`, the inhibition in assay [1] is -1.59%; in assay [2], 0.7%; in [3] it was 6.22%; in [4], 0.35%; in assay [5], 4.45%; in assay [6], 4.29%. Besides, the inhibition is 4.88% in [7], 0.71% in assay [8], -0.22% in assay [9] and 2.98% in [10].
On to `O=C1Nc2ccccc2/C1=C1\CCc2cc(O)ccc21`, for which the inhibition in [1] turned out to be 14.3%; in [2], 16.2%; in assay [3], 60.8%; in [4] it was 3.95%; in assay [5], 16.9%; in assay [6], 5.82%. Further, the inhibition in assay [7] came out at 20.1%; in assay [8], 1.02%; in [9], 3.43%; in assay [10], 3.85%.
Consider `COC(=O)Nc1nc2ccc(Oc3ccc(NC(=O)Nc4cc(C(F)(F)F)ccc4F)cc3)cc2s1`, for which the inhibition in [1] is 1.67%; in assay [2] it was -0.54%; in assay [3], -3.55%; in assay [4], -0.58%; in [5], 0.34%; in assay [6] it was -0.27%. The inhibition is 0.24% in assay [7], 0.5% in [8], 2.93% in assay [9] and -0.9% in assay [10].
On to `Nc1nonc1-c1nc2cnccc2n1C1CC1`, for which the inhibition in assay [1] is 7.08% and 5.85%; in [2] it was 5% and 1.55%; in [3] it was 13.1% and 10.2%; in assay [4] it was 5.76% and 4.57%; in [5], 21.7% and 18.1%; in assay [6] it was 8.42% and 4.02%. Moreover, the inhibition in [7] is 27.9% and 27.1%; in assay [8], 0.19% and 0.41%; in assay [9] it was 1.1% and 0.69%; in assay [10], 4.16% and 0.57%.
In the case of `COc1ccccc1-c1cc(/C=C2\C(=O)Nc3ncc(Br)cc32)cc(Br)c1O`, the inhibition amounted to 7.88% in assay [1]; 4.1% in assay [2]; 6.09% in [3]; 4.73% in assay [4]; 5.82% in [5]; 5.97% in [6]. Further, the inhibition in [7] was 4.72%; in [8], 0.1%; in assay [9] it was 1.73%; in assay [10], 4.16%.
`NS(=O)(=O)c1cccc(N/C=C2\C(=O)Nc3ccccc32)c1`: the inhibition in assay [1] came to 11.2%; in [2] it was 5.37%; in assay [3], 35.8%; in assay [4], 4.66%; in assay [5], 17.9%; in assay [6], 5.23%. Further, the inhibition in [7] was determined as 26%; in assay [8], 0.94%; in assay [9], 3.7%; in assay [10], 3.94%.
For the compound `OCCCNc1nccc(-c2c(-c3ccc(F)cc3)nn3cc(C(F)(F)F)ccc23)n1`, the inhibition in assay [1] worked out at 3.17%; in [2] it was 0.07%; in [3], 3.25%; in [4], 1.56%; in assay [5] it was 3.4%; in [6], 1.44%. Also, the inhibition in assay [7] is 3.37%; in assay [8] it was -0.48%; in [9], 3.05%; in [10], 2.38%.
Take `N#Cc1cccc(Nc2ncc(-c3ccccc3)o2)c1`: the inhibition in [1] is 1.61%; in assay [2], 0.75%; in [3], 7.37%; in assay [4] it was -1.88%; in [5], 1.82%; in assay [6], 0.65%. In addition, the inhibition was 5% in [7], -1.6% in assay [8], -1.52% in assay [9] and 1.87% in assay [10].
In the case of `COc1cc(Nc2ncc(-c3ccccc3)o2)cc(OC)c1`, the inhibition in assay [1] was 8.23%; in [2] it was 5.89%; in assay [3] it was 32.7%; in assay [4] it was -1.27%; in assay [5], 8.79%; in [6], 2.68%. In addition, the inhibition in assay [7] is 7.23%; in [8], -0.33%; in [9] it was -0.66%; in assay [10] it was 2.98%.
Turning to `c1cnn2ncc(-c3ccnc(NCCCN4CCOCC4)n3)c2c1`, the inhibition in [1] is 2.36%; in [2], -0.66%; in assay [3], 0.6%; in [4] it was 0.82%; in assay [5], 1.97%; in assay [6], 1.69%. Moreover, the inhibition is 1.28% in [7], -0.6% in [8], -0.17% in assay [9] and 2.86% in assay [10].
